From PubChem
ABHD5-PLIN5 inh – inhibitors of human ABHD5-perilipin-5 interaction | Q00G26+Q8WTS1 | Split G. princeps luciferase complementation, luminescence, 4 h | inhibition, % at 4 µM | 0.78% of 360,000 active;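 active means inhibition above the mean inhibition across every tested compound plus 3 SD, cut at about 22% in these data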;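 further: 0% = DMSO only wells and the 100% control is not disclosed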
TLR9-MyD88 inh – inhibitors of human TLR9-MyD88 binding; Q9NR96+Q99836; CHO BLA complementation TLR9-MyD88, CCF4 FRET ratio; inhibition, % at 4.98 µM; 0.21% of 340,000 active;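 active means inhibition above the mean over all tested compounds plus 3 SD, cut at about 21% in these data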;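 further: 0% = DMSO only wells and 100% = clavulanate BLA inhibitor control wells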
NOD2 RIPK2 PPI – inhibitors of human NOD2-RIPK2 interaction | inhibition, % at 4.98 µM | 0.38% of 360,000 active | AID 624267 | CHO BLA complementation NOD2-RIPK2, CCF4 ratio; in the data active means inhibition above about 21%;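 further: 0% = vehicle only and 100% = reference blocker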
Target sequence (O43353 whole entry, looked up): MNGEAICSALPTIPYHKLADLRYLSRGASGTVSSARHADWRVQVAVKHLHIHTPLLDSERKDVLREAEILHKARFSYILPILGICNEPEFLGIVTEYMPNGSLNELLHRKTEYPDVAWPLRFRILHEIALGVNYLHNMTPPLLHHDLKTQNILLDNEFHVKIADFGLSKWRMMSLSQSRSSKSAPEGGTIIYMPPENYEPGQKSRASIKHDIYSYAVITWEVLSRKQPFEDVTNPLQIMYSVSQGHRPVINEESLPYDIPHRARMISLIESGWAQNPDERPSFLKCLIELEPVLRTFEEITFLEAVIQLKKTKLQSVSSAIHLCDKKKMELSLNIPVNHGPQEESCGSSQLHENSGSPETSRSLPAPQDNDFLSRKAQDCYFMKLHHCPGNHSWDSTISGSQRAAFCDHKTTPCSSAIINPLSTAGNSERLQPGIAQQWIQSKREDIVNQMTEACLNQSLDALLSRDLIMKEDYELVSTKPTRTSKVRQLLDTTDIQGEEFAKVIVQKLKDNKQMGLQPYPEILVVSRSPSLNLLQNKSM
PRMT1 inh – PRMT1 (human) inhibition, primary screen. Q99873. recombinant PRMT1, activity-based probe fluorescence polarization. inhibition, % at 2.79 µM. 1.3% of 370,000 active. AID 652257;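 active means inhibition above about 21% made by adding two undisclosed values, limit read from the data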
TLR4 MyD88 comp – blocks binding of human TLR4 to MyD88 | O00206+Q99836 | inhibition, % at 8.4 µM | HeLa CL3-4 TLR4/MyD88 BLA complementation, FRET ratio | 0.18% of 200,000 active; in the data active means inhibition above about 25%;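 further: 0% = vehicle and 100% = reference inhibitor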
Exocytosis inh – lytic granule exocytosis inhibition. AID 651702. TALL-104 LAMP-1 surface exposure, flow cytometry; cells stimulated with thapsigargin and PMA. 0.66% of 360,000 active. inhibition, % at 10 µM;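 active means inhibition above about 55%, limit read from the data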
PRMT1 confirm – PRMT1 (human) inhibition, FP confirmation. shares compounds with PRMT1 inh. recombinant His-PRMT1, activity-based probe fluorescence polarization. inhibition, % at 2.79 µM. 42% of 3,300 active;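 active means mean inhibition across replicates above the hit cutoff derived for the earlier primary screen, cut at about 22% in these data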
An asterisk follows results filed as active; / = no result shown. Sampled rows, rich in hits. Any-hit rate of the full collection: about 2.6%.

SMILES	ABHD5-PLIN5 inh	TLR9-MyD88 inh	NOD2 RIPK2 PPI	PRMT1 inh	TLR4 MyD88 comp	Exocytosis inh	PRMT1 confirm
NC(=O)c1sc2nc3c(cc2c1N)CCC3	0	-4	-2	0	-2	4	/
O=C(c1ccccc1)N1CCN(C(=O)c2nn3c(C(F)(F)F)cc(-c4ccco4)nc3c2Br)CC1	22*	-10	-4	30*	/	-10	3
O=C1C2C3C=CC(C3)C2C(=O)N1c1ccc(-c2nc(-c3ccccc3)nc3ccccc23)cc1 (stereo not given)	/	/	/	-5	/	/	/
CC(=Nc1ccc(O)cc1)c1sc2ccccc2c1O	-10	5	3	27*	13	0	13
Cc1ccccc1N/N=C/c1sc(=O)n(Cc2cccc(C(=O)O)c2)c1Cl	12	3	-5	75*	/	9	5
O=S1(=O)CC2c3ccccc3CCN2CN1Cc1ccccc1 (stereo not given)	/	/	/	3	/	/	/
NC(=O)c1ccc(SCC(=O)OCC(=O)NCc2cccs2)c([N+](=O)[O-])c1	6	-3	-4	45*	/	15	-4
C[n+]1c(-c2ccccc2)sc([S-])c1-c1ccccc1	-10	/	-8	51*	/	-5	20
CCOC(=O)c1ccc(-n2c(CCC(=O)O)ccc2-c2cccs2)cc1	14	-1	3	47*	3	4	6
CC(=O)CSc1cc(-c2ccccc2)nc2ncnn12	-1	-4	-12	28*	/	7	37*
CCOc1ccc(N=CNc2ccc(OCC)cc2)cc1	-3	5	-1	2	/	-13	/
CCOC(=O)c1c(NC(=O)c2ccco2)sc2c1CCCC2	-4	3	3	0	2	3	/
CCc1ccc(/C=C/C(=O)C2C(=O)c3ccccc3C2=O)cc1	-22	-2	-1	0	4	2	/
CC1(C)Cc2c(C#N)c(NCc3ccco3)nc(-c3ccco3)c2CO1	6	-3	-8	15	-8	-4	/
Cc1ccc(C)c2[nH]c(=O)c(CN(Cc3ccc4c(c3)OCO4)Cc3nnnn3Cc3ccco3)cc12	9	0	-7	28*	0	1	-4
COc1cccc(Cn2cnc(-c3ccccc3OC)c2-c2ccco2)c1	20	/	-7	32*	/	16	5
CN(C)C(=O)c1cccc(-c2cnc3c(NC=O)cc(-c4ccccc4N(C)C)cn23)c1	0	/	-1	137*	/	-8	29*
CCC(=O)Nc1ccc(C=C(C(C)=O)C(C)=O)cc1	-16	-12	-6	0	/	-2	/
CCc1cc2cccc(C)c2nc1SCC(=O)NNC(=O)c1ccco1	-6	8	10	5	-1	0	/
O=S(=O)(c1cccc2cccnc12)N1CCC(c2cn3ccccc3n2)CC1	/	/	/	3	/	/	/
C[C@H]1C(c2ccccc2F)O[C@]2(C[C@H](O)c3ccccc3O2)C[C@@H]1O (stereo not given in full)	/	/	/	-8	/	/	/
CCOC(=O)c1c(-c2ccc(C)o2)csc1NC(=O)CN1CCOCC1	5	-9	0	9	0	-3	/
O=C(CCCSc1nc2ccccc2s1)Nc1nccs1	-5	5	0	4	-1	0	/
CC(=O)c1sc2nsc(SCCN3CCOCC3)c2c1N	-9	/	-4	67*	/	1	10
Cc1cc(C)c([N+](=O)[O-])cc1-c1ccc(/C=N/c2c(-c3ccco3)nc3ccccn23)o1	15	-5	3	49*	-6	3	4
SMILES	ABHD5-PLIN5 inh	TLR9-MyD88 inh	NOD2 RIPK2 PPI	PRMT1 inh	TLR4 MyD88 comp	Exocytosis inh	PRMT1 confirm
COCCn1c(C)cc(C(=O)CSc2ccc(NC(C)=O)cc2)c1C	-6	-8	-2	25*	6	0	25*
C=CCn1c(-c2ccc(OC)cc2)csc1=Nc1c(C)n(C)n(-c2ccccc2)c1=O	0	3	2	-3	3	1	/
CC(=O)Nc1ccc(NC(=O)C(C)OC(=O)/C(C#N)=C/c2ccc(N(C)C)cc2)cc1 (stereo not given)	-4	-7	1	30*	/	-4	39*
CCCCc1c(-c2ccccc2OC)ncn1Cc1ccc([N+](=O)[O-])cc1	/	/	/	1	/	/	/
COC(C[C@H]1O[C@H]1[C@H](O)COCc1ccccc1)OC	2	-6	-6	-2	/	4	/
O=C1/C(=C/c2ccco2)SC(=S)N1C1CCS(=O)(=O)C1 (stereo not given)	-9	2	-3	36*	-21	0	6
CSS(=O)(=O)c1cccc2cccnc12	-17	/	0	92*	/	3	96*
CCN(C(=O)C(C)N1C(=O)/C(=C/c2ccco2)SC1=S)C1CCS(=O)(=O)C1 (stereo not given)	1	18	10	26*	/	-1	6
NNC(=S)Nc1cccc(-c2n[nH]c(=S)o2)c1	-15	-4	-2	34*	/	3	8
CC(C)CNS(=O)(=O)/C=C/c1ccccc1CCNC(=O)OC(C)(C)C	/	/	/	2	/	/	/
O=C1N=C(N2CCOCC2)S/C1=C/c1ccc(-c2ccccc2Cl)o1	3	-4	-3	0	4	2	/
CC(=O)c1ccc(NC(=O)Cn2cnc(S(=O)(=O)N3CCC(C)CC3)c2)cc1	-3	3	-5	-4	/	-11	/
CCCCNC(=O)C1(C(=O)c2ccc(OC)cc2)CC(c2ccccn2)=NO1 (stereo not given)	/	/	/	4	/	/	/
Cc1ccc(NC(=S)N2CCSC2c2cccs2)cc1 (stereo not given)	-13	14	7	60*	-6	-2	10
COc1ccccc1C1C2=C(N=c3s/c(=C/c4cccc(OCC(=O)O)c4)c(=O)n31)c1ccccc1CC2 (stereo not given)	7	5	11	56*	0	1	22*
COc1ccc(/C=C(\NC(=O)c2ccccc2)C(=O)N2CCC(C)CC2)cc1	12	3	0	-1	/	0	/
Nn1c(SCC(=O)N2c3ccccc3Sc3ccc(Cl)cc32)nnc1-c1cc(-c2ccc(F)cc2)n[nH]1	/	/	/	9	/	/	/
COc1cc(O)cc(O)c1C(=O)/C=C/c1ccccc1	12	8	4	5	-12	2	/
